Most compounds without a hit are left out; they make up all but 8.3% or so of the library.
RORgamma inh: qHTS for inhibitors of ROR gamma transcriptional activity; actives 5.4% (n = 310,000); Drosophila S2 Gal4-RORgamma UAS-luciferase reporter, 20 h; Nuclear receptor ROR-gamma (Mus musculus), P51450; AID 2551, 2010; Potency, µM (doses to about 53.6 µM), for inactives: at the top dose activity change, negative = inhibition, most hits filed as inhibitors; also: potency is read from the fitted curve at half-maximal effect; % is scaled to controls: 0 for no effect and ±100 for the full control effect; nearly all actives have a fitted effect of over 60% in size
Target sequence (P51450 whole entry, looked up, the tested form may be a part): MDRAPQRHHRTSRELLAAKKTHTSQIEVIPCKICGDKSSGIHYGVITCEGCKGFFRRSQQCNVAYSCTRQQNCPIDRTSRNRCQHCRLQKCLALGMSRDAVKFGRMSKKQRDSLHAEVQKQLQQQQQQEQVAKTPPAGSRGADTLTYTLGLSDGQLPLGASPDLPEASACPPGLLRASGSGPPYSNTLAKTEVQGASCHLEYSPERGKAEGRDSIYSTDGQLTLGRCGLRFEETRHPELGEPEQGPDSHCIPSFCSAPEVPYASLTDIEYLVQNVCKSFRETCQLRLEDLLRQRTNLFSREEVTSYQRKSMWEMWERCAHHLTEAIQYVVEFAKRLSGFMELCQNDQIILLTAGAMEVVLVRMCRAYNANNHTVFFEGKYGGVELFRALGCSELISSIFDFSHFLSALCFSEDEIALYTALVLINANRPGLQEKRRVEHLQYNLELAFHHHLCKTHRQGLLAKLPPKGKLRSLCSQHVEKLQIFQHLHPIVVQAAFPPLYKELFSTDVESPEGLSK
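Read-out: Photinus luciferase luminescence; inhibitors lower reporter signal. Insect Schneider cells with Gal4-ROR gamma fusion under metallothionein promoter, UAS reporter; 700 uM final copper sulfate induction, 20 hr, ambient temperature.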
BCR signal inh: qHTS Assay to Find Inhibitors of Chronic Active B-Cell Receptor Signaling | ABC-DLBCL IkBa-CBG/CBR reporter, luminescence ratio, 4 h | actives 0.05% (n = 340,000) | Potency, µM (titrated, usually from 46.1 µM), for inactives: at the highest dose activity change, negative = inhibition, most hits filed as inhibitors; active = well fitted inhibition curve with a large enough effect in the signal ratio, with a control signal flat, not every such curve was filed as active; inconclusive = small, poorly fitted or top-dose-only effect, or effect the other way, or a change in a side signal; the % refers to the signal ratio;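 also: potency is read from the fitted curve at half-maximal effect; plate controls were basal doxycycline-induced cells for no effect and cells given 10 µM MG132 for full effect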
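TMD8 ABC-DLBCL cells carrying doxycycline-inducible green luciferase fused to IkappaBalpha plus unfused red luciferase were exposed to compounds (up to 46 uM) for 4 hrs at 37C. Activity came from the overlap-corrected green/red luminescence ratio.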
MCF10A rereplic: A quantitative high throughput screen for small molecules that induce DNA re-replication in MCF 10a normal breast cells | AID 624296, 2012 | Potency, µM (top dose mostly 46.1 µM), inactives show at the highest dose activity, positive = re-replication, most hits filed as activators | actives 2.9% (n = 350,000) | MCF 10A DNA re-replication, Hoechst nuclear intensity, 48 h; also: potency is read from the fitted curve at half-maximal effect; % of control where 0% means no effect; nearly all actives have a fitted effect of over 50% in size
VP16 counter: VP16 counterscreen qHTS for inhibitors of ROR gamma transcriptional activity; Drosophila S2 Gal4-VP16 UAS-luciferase, luminescence, 20 h; Potency, µM (doses to about 53.6 µM), inactives show top-dose activity, negative = inhibition, most hits filed as inhibitors; actives 3.5% (n = 310,000); AID 2546, 2010;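 also: Gal4-VP16 expression switched on by copper sulfate through the metallothionein promoter; potency is read from the fitted curve at half-maximal effect; % is scaled to controls: 0 for no effect and ±100 for the full control effect; nearly all actives have a fitted effect of over 50% in size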
SW480 rerep: A quantitative high throughput screen for small molecules that induce DNA re-replication in SW480 colon adenocarcinoma cells; SW480 DNA re-replication, Hoechst DNA content imaging, 48 h; Potency, µM (series often up to 46.1 µM), for the others: top-dose re-replication activation, hits mostly activators; actives 1.8% (n = 340,000); also: potency is read from the fitted curve at half-maximal effect; % of control where 0% means no effect; nearly all actives have a fitted effect of over 55% in size
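Cells (250 per well) received 23 nL compound or DMSO by pin tool and were kept 48 hr at 37 C, 5% CO2. Nuclei were then stained with Hoechst for 40 min and scanned for DNA content.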
Giardia killer: Small Molecules that selectively kill Giardia lamblia: qHTS | Giardia lamblia trophozoite viability | activity change, % at 7.66 µM, hits read low | AID 540267, 2011 | actives 0.15% (n = 340,000); in the data active = activity change below about -80%; inconclusive = between about -30% and that limit;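 also: parasites exposed to compound for two days anaerobically before the ATP read; % is scaled to controls: 0 for no effect and ±100 for the full control effect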
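Each well holds 100 Giardia trophozoites and compound. After two days (48 hrs) at 37 deg C in anaerobic conditions, ATP is quantified by luminescence.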
Starred values were filed as active, the others as inactive; ? = inconclusive; / = not tested or not shown; [ ] = another dose, or the depositor's remark. Unless noted, calls follow the shape of the dose curve; as a rule, active = well fitted curve in the direction sought with a large enough effect; inconclusive = small, poorly fitted or top-dose-only effect, or another doubt; inactive = no such curve, though single readings can be large; an effect the other way counts as inactive or inconclusive.

SMILES	RORgamma inh	BCR signal inh	MCF10A rereplic	VP16 counter	SW480 rerep	Giardia killer
CCOC(=O)NC(NC(=S)Nc1ccccc1[N+](=O)[O-])C(Cl)(Cl)Cl (stereo not drawn)	16%	2%	13%	-12%	1%	18
Cc1nn(C)c(C(=O)NC(=S)Nc2ccccc2Br)c1Cl	8.9µM*	?	-27%	14µM*	-7%	5
CCN(CC)c1ccc2cc(C(C)=O)c(=O)oc2c1	25%	1%	10µM*	-4%	21µM*	-15
S=C(c1ccc(N2CCCC2)c(Br)c1)N1CCCCC1	20µM*	3%	?	-22%	2%	11
C=CCn1c(COc2ccccc2)nnc1SCC(=O)N/N=C/c1cc(Cl)ccc1O	13µM*	/	-14%	?	?	0
O=C(O)c1nn(CCOc2ccc(Br)cc2)c(=O)c2ccccc12	11%	?	?	2%	-14%	3
CCOC(=O)C1=C(C)N(C)C(=S)NC1c1ccc(Cl)cc1Cl (stereo not drawn)	7.1µM*	3%	8%	7.9µM*	7%	-24
COc1ccccc1-c1c(C#N)c(N)nc2c1CCc1ccccc1-2	-9%[10 µM]	?	?	?	21µM*	-10
Cc1cc(C)nc(NS(=O)(=O)c2ccc(NC(=O)c3cc4c(=O)n5cccc(C)c5nc4n3C)cc2)n1	-5%	-12%	10µM*	-4%	2.1µM*	-12
O=S1(=O)c2ccc(Br)cc2N2CCC[C@@H]2CN1C1CC1	/	/	?	/	0%	-4
C[C@@]12C(=O)Nc3ccc(Br)cc3C(=O)N1[C@H]1c3cc(Br)ccc3OC[C@@H]1[C@@H]2c1ccccc1	/	?	-88%	/	?	?
Cc1ccc(NC(=O)C2=C(O)c3sccc3N(C)S2(=O)=O)cc1	29%	?	-1%	-8%	1%	-2
c1cncc(-c2nc(Oc3ccc(-c4nnco4)cc3)c3c4c(sc3n2)CCCC4)c1	-16%	-1%	/	4%	/	/
COc1cccc(CN2CCNC(=O)C2CC(=O)NC2CCCCCCC2)c1 (stereo not drawn)	6%	0%	?	?	7%	-5
COc1ccc(OC)c(-c2cc(C(=O)N/N=C/c3ccc(F)cc3)c3ccccc3n2)c1	/	/	?	/	-3%	7
Cc1ccsc1C(=O)NNC(=S)NC1CCCCC1	-39%	?	0%	11µM*	36%	5
O=C(NCc1ccc(F)cc1)c1c2c(nc3ccccc13)CCC2	11%	4%	-3%	-6%	-3%	-13
CCOC(=O)Cc1nc2ccccc2[nH]1	-10%	?	5µM*	4%	2µM*	-7
CCOc1cc([C@@H]2C[C@H]3CN(c4ccccc4)C(=O)[C@]34CCCN24)ccc1OC	-2%	3%	?	-5%	11%	-8
COc1ccc2c(c1)OC[C@H]1[C@H]2N2C(=O)c3cc(F)ccc3NC(=O)[C@@]2(C)[C@H]1c1ccccc1	/	?	?	/	?	-23
C(=N\Nc1ncnc2sc3c(c12)CCC3)/c1cccs1	2.5µM*	?	/	5µM*	/	/
CC(=O)c1ccc(N=Nc2ccc(N(C)C)cc2)cc1	-2%	?	2%	-12%	5%	0
CCn1c(C)c(C)c2cc(C(=O)NCCCN3CCCCC3C)ccc21 (stereo not drawn)	-28%	-9%	-2%	-1%	19%	30
Cc1cc(C)c(OCC(=O)N/N=C/c2ccc3c(c2)OCO3)c(C)c1	-36%	0%	2.9µM*	?	?	-11
CC(C)NC(=O)[C@@H]1C[C@H]1[C@@H](NC(=O)OCc1ccccc1)c1ccccc1	21%	/	/	7%	/	/
CC(C)(C)c1ccc(OCC(=O)Nc2ccc(C(=O)Nc3ccccc3C(=O)O)cc2)cc1	15%	?	18µM*	0%	1%	-23
